According to PubChem BioAssay (NCATS):
Records with an inconclusive call do not appear. A call without a number means that no potency is given here. Active and inactive are the calls of the source. The call rests on the fitted dose curve; in most records, active means well fitted inhibition curve with a large enough effect; inconclusive means small, poorly fitted or top-dose-only effect; inactive means flat fitted curve, though single readings scatter.

What was measured:
Assay in all cases: qHTS profiling for inhibitors of Plasmodium falciparum proliferation (AID 504749); further: nearly all actives have a fitted effect of over 60% in size
Details in all cases: P. falciparum in erythrocytes, SYBR Green DNA, 72 h; series mostly up to 28.7 µM
[1] = system: CP297
In short: (§1)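 Three-day growth assay of blood-stage parasites in erythrocytes (0.3% parasitemia, 2.5% hematocrit) at 37 C, 5% CO2, quantified by SYBR Green DNA staining after overnight detergent lysis.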

[2] = system: CP305
In short: as §1

[3] = system: CP315
In short: as §1

[4] = system: CP325
In short: as §1

[5] = system: CP329
In short: as §1

[6] = system: CP335
In short: as §1

[7] = system: DFO2036
In short: as §1

[8] = system: DIV14
In short: as §1

[9] = system: DIV17
In short: as §1

[10] = system: DIV30
In short: as §1

[11] = system: Dd2
In short: as §1

[12] = system: ECU
In short: as §1

[13] = system: FAB9
In short: as §1

[14] = system: GB4
In short: as §1

[15] = system: HB3
In short: as §1

[16] = system: ICS
In short: as §1

[17] = system: JCK
In short: as §1

[18] = system: N140
In short: as §1

[19] = system: P93_24
In short: as §1

[20] = system: P94_40
In short: as §1
Potency means the concentration at half of the fitted maximal effect.

Compound | Potency [1] | Potency [2] | Potency [3] | Potency [4] | Potency [5] | Potency [6] | Potency [7] | Potency [8] | Potency [9] | Potency [10] | Potency [11] | Potency [12] | Potency [13] | Potency [14] | Potency [15] | Potency [16] | Potency [17] | Potency [18] | Potency [19] | Potency [20]
C=CC(C)(O)CC/C=C(\C)CCC=C(C)C (stereo not drawn) | inactive | inactive | inactive | inactive | inactive | inactive | inactive | inactive | inactive | inactive | inactive | inactive | inactive | inactive | inactive | inactive | inactive | inactive | inactive | inactive
CCCCCCCCCCCCCCCCCC(=O)OCC(C)O (stereo not drawn) | inactive | inactive | inactive | inactive | inactive | inactive | inactive | inactive | inactive | inactive | inactive | inactive | inactive | inactive | inactive | inactive | inactive | inactive | inactive | inactive
CC(C)(C)c1ccc2c(S(=O)(=O)O)c(C(C)(C)C)ccc2c1 | inactive | inactive | inactive | inactive | inactive | inactive | inactive | inactive | inactive | inactive | inactive | inactive | inactive | inactive | inactive | inactive | inactive | inactive | inactive | inactive
CC12CCC(C1)C(C)(C)C2=O (stereo not drawn) | inactive | inactive | inactive | inactive | inactive | inactive | inactive | inactive | inactive | inactive | inactive | inactive | inactive | inactive | inactive | inactive | inactive | inactive | inactive | inactive
COC1=C(OC)C(=O)C(C/C=C(\C)CC/C=C(\C)CC/C=C(\C)CC/C=C(\C)CC/C=C(\C)CC/C=C(\C)CC/C=C(\C)CC/C=C(\C)CC/C=C(\C)CCC=C(C)C)=C(C)C1=O | inactive | inactive | inactive | inactive | inactive | inactive | inactive | inactive | inactive | inactive | inactive | inactive | inactive | inactive | inactive | inactive | inactive | inactive | inactive | inactive
CC12CCC(C[N+](C)(CCC[N+](C)(C)C)C1)C2(C)C (stereo not drawn) | inactive | inactive | inactive | inactive | inactive | inactive | inactive | inactive | inactive | inactive | inactive | inactive | inactive | inactive | inactive | inactive | inactive | inactive | inactive | inactive
NCC(O)CC(=O)O (stereo not drawn) | inactive | inactive | inactive | inactive | inactive | inactive | inactive | inactive | inactive | inactive | inactive | inactive | inactive | inactive | inactive | inactive | inactive | inactive | inactive | inactive
C=C(C)C1CC=C(C)CC1 (stereo not drawn) | inactive | inactive | inactive | inactive | inactive | inactive | inactive | inactive | inactive | inactive | inactive | inactive | inactive | inactive | inactive | inactive | inactive | inactive | inactive | inactive
O=S(=O)(O)CCCS(=O)(=O)O | inactive | inactive | inactive | inactive | inactive | inactive | inactive | inactive | inactive | inactive | inactive | inactive | inactive | inactive | inactive | inactive | inactive | inactive | inactive | inactive
NC(=S)N=Nc1ccc(NN=C(N)N)cc1 | 9.53 µM (active) | 7.57 µM (active) | 8.49 µM (active) | 10.7 µM (active) | 7.57 µM (active) | 8.49 µM (active) | 5.01 µM (active) | 6.01 µM (active) | 7.57 µM (active) | 9.53 µM (active) | 2.51 µM (active) | – | 11.2 µM (active) | 6.75 µM (active) | 5.62 µM (active) | 5.01 µM (active) | 8.91 µM (active) | 7.94 µM (active) | 5.01 µM (active) | 7.94 µM (active)
ClC(Cl)Cl | inactive | inactive | inactive | inactive | inactive | inactive | inactive | inactive | inactive | inactive | inactive | inactive | inactive | inactive | inactive | inactive | inactive | inactive | inactive | inactive
Cc1cc2nc3c(=O)[nH]c(=O)nc-3n(C[C@H](O)[C@H](O)[C@H](O)COP(=O)(O)OP(=O)(O)OC[C@H]3O[C@@H](n4cnc5c(N)ncnc54)[C@H](O)[C@@H]3O)c2cc1C | inactive | inactive | inactive | inactive | inactive | inactive | inactive | inactive | inactive | – | inactive | inactive | inactive | inactive | inactive | inactive | inactive | inactive | inactive | inactive
C[C@]12CC[C@@H]3c4ccc(OC(=O)c5ccccc5)cc4CC[C@H]3[C@@H]1CC[C@@H]2O | inactive | inactive | inactive | inactive | inactive | 12 µM (active) | inactive | inactive | inactive | inactive | – | inactive | inactive | inactive | inactive | 11.2 µM (active) | inactive | inactive | inactive | inactive
C/C=C/C=C/C(=O)O | inactive | inactive | inactive | inactive | inactive | inactive | inactive | inactive | inactive | inactive | inactive | inactive | inactive | inactive | inactive | inactive | inactive | inactive | – | inactive
CC(C)[C@H](N)C(=O)OCC(CO)OCn1cnc2c(=O)[nH]c(N)nc21 (stereo partly drawn) | inactive | inactive | inactive | inactive | inactive | inactive | inactive | inactive | inactive | inactive | inactive | inactive | inactive | inactive | inactive | inactive | inactive | inactive | inactive | inactive
C[C@H](CCCC(C)(C)O)[C@H]1CC[C@H]2[C@@H]3CC=C4C[C@@H](O)CC[C@]4(C)[C@H]3CC[C@]12C | inactive | inactive | inactive | inactive | inactive | inactive | inactive | inactive | inactive | inactive | 15.8 µM (active) | inactive | inactive | inactive | – | 12.6 µM (active) | inactive | inactive | inactive | –
COc1ccc(C(=O)CCC(=O)O)c2ccccc12 | inactive | inactive | inactive | inactive | inactive | inactive | inactive | inactive | inactive | inactive | inactive | inactive | inactive | inactive | inactive | inactive | inactive | inactive | inactive | inactive
CC/C=C\C/C=C\C/C=C\C/C=C\C/C=C\C/C=C\CCC(=O)O | inactive | inactive | inactive | inactive | inactive | inactive | inactive | inactive | inactive | inactive | inactive | – | inactive | inactive | inactive | 12.6 µM (active) | inactive | inactive | inactive | inactive
CCCCC(CC)COS(=O)(=O)O (stereo not drawn) | inactive | inactive | inactive | inactive | inactive | inactive | inactive | inactive | inactive | inactive | inactive | inactive | inactive | inactive | inactive | inactive | inactive | inactive | inactive | inactive
CCc1ncnc2cc(OC)c(OC)cc12 | inactive | inactive | inactive | inactive | inactive | inactive | inactive | inactive | inactive | inactive | inactive | inactive | inactive | inactive | inactive | inactive | inactive | inactive | inactive | inactive
CC(=O)Nc1ccc(OC(=O)c2ccccc2O)cc1 | inactive | inactive | inactive | inactive | inactive | inactive | inactive | inactive | inactive | inactive | inactive | inactive | inactive | inactive | inactive | inactive | inactive | inactive | inactive | inactive
CC1CCCCN1CCCOC(=O)c1ccccc1 (stereo not drawn) | inactive | inactive | inactive | inactive | inactive | inactive | inactive | inactive | inactive | inactive | inactive | inactive | inactive | – | inactive | inactive | inactive | inactive | inactive | inactive
CC(=O)Nc1c(I)c(C(=O)O)c(I)c(N(C)C(C)=O)c1I | inactive | inactive | inactive | inactive | inactive | inactive | inactive | inactive | inactive | inactive | inactive | – | inactive | inactive | inactive | inactive | inactive | inactive | inactive | inactive
CC1=CC(=C(c2ccc(N)cc2)c2ccc(N)cc2)C=CC1=N | 4.78 µM (active) | 4.26 µM (active) | 4.78 µM (active) | 6.01 µM (active) | 4.78 µM (active) | 2.13 µM (active) | 2.82 µM (active) | 1.07 µM (active) | 1.35 µM (active) | 5.36 µM (active) | 2.82 µM (active) | 2.24 µM (active) | 11.2 µM (active) | 0.536 µM (active) | 8.91 µM (active) | 1.26 µM (active) | – | 2.24 µM (active) | 2.51 µM (active) | 1.41 µM (active)
CC(=O)Oc1cc(C(F)(F)F)ccc1C(=O)O | inactive | inactive | inactive | inactive | inactive | inactive | inactive | inactive | inactive | inactive | inactive | inactive | inactive | inactive | inactive | inactive | inactive | inactive | inactive | inactive
OCCCNc1ccccc1 | inactive | inactive | inactive | inactive | inactive | inactive | inactive | inactive | inactive | inactive | inactive | inactive | inactive | inactive | inactive | inactive | inactive | inactive | inactive | inactive
FC(F)OC(Cl)C(F)(F)F (stereo not drawn) | inactive | inactive | inactive | inactive | inactive | inactive | inactive | inactive | – | inactive | inactive | inactive | inactive | inactive | inactive | inactive | inactive | inactive | inactive | inactive
c1ccc2c(c1)Sc1ccccc1N2CCN1CCCC1 | 12 µM (active) | 15.1 µM (active) | 12 µM (active) | 15.1 µM (active) | 15.1 µM (active) | 9.53 µM (active) | 10 µM (active) | 6.01 µM (active) | 6.75 µM (active) | 12 µM (active) | 5.62 µM (active) | 10 µM (active) | inactive | 7.57 µM (active) | – | 3.98 µM (active) | inactive | 7.94 µM (active) | 7.08 µM (active) | 7.94 µM (active)
